Laboratory results: PubChem BioAssay (NCATS)
Results filed as inconclusive are left out. Where a call stands in place of a potency, no number is given. The source made the active and inactive calls. The call rests on the fitted dose curve; in most records, active means well fitted inhibition curve with a large enough effect; inconclusive means small, poorly fitted or top-dose-only effect, or effect the other way; inactive means flat fitted curve, though single readings scatter.

molecular target: ATP-dependent 6-phosphofructokinase (Trypanosoma brucei brucei) (UniProt O15648); assay: qHTS Assay to Find Inhibitors of T. brucei phosphofructokinase: hit validation (AID 492961);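 further: luminescence reports ADP formed as PFK phosphorylates fructose-6-phosphate with ATP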; settings: T. brucei PFK, ADP-Glo luminescence; series mostly up to 51.4 µM
How it was run: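 ADP-Glo luminescence read-out of ADP formed by 1.25 nM PFK from 0.1 mM ATP and 0.5 mM F6P (TEA pH 8.0, 45 min, RT). Compounds titrated; activity normalized to no-enzyme and full-enzyme controls.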

Sequence of ATP-dependent 6-phosphofructokinase (Trypanosoma brucei brucei) (O15648 whole entry, looked up): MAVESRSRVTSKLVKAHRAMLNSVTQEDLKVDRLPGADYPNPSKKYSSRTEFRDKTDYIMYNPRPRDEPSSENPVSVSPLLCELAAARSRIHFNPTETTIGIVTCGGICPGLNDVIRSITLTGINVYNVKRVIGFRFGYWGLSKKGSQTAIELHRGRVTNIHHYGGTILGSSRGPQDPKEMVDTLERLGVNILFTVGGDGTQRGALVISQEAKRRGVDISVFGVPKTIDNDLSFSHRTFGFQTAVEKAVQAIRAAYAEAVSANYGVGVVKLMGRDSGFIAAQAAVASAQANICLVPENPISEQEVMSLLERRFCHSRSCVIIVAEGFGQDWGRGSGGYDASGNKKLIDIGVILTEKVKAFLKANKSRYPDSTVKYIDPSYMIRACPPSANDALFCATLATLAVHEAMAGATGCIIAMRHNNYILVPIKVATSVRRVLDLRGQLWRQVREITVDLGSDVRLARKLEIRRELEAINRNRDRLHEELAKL

| Compound | Potency |
| --- | --- |
| CN1CCCC(CN2c3ccccc3Sc3ccccc32)C1 (stereo not given) | inactive |
| CS(=O)(=O)c1ccc([C@@H](O)[C@@H](COC(=O)CN)NC(=O)C(Cl)Cl)cc1 | inactive |
| OC[C@H]1O[C@@H]2O[C@H]3[C@H](O)[C@@H](O)[C@@H](O[C@H]4[C@H](O)[C@@H](O)[C@@H](O[C@H]5[C@H](O)[C@@H](O)[C@@H](O[C@H]6[C@H](O)[C@@H](O)[C@@H](O[C@H]7[C@H](O)[C@@H](O)[C@@H](O[C@H]1[C@H](O)[C@H]2O)O[C@@H]7CO)O[C@@H]6CO)O[C@@H]5CO)O[C@@H]4CO)O[C@@H]3CO | inactive |
| CC(=O)c1ccc2c(c1)N(CCCN1CCN(CCO)CC1)c1ccccc1S2 | inactive |
| CO[C@H]1C[C@@H]2CC[C@@H](C)[C@@](O)(O2)C(=O)C(=O)N2CCCC[C@H]2C(=O)O[C@H]([C@H](C)C[C@@H]2CC[C@@H](OC(=O)C(C)(CO)CO)[C@H](OC)C2)CC(=O)[C@H](C)/C=C(\C)[C@@H](O)[C@@H](OC)C(=O)[C@H](C)C[C@H](C)/C=C/C=C/C=C/1C | inactive |
| c1ccc2c(c1)OCC(CN1CCCCC1)O2 (stereo not given) | inactive |
| N[C@@H](Cc1cc(I)c(Oc2ccc(O)c(I)c2)c(I)c1)C(=O)O | inactive |
| CCCCCCCCCCCCCCCCCC(=O)OC[C@@H](O)[C@H]1OC[C@H](O)[C@H]1O | inactive |
| O=C(c1cc2ccccc2o1)N1CCN(Cc2ccccc2)CC1 | inactive |
| NC(=O)[C@@H]1CCCN1C(=O)[C@H](Cc1cnc[nH]1)NC(=O)[C@@H]1CCC(=O)N1 | inactive |
| CC(CNC(=O)c1cccnc1)NC(=O)c1cccnc1 (stereo not given) | inactive |
| CN[C@@H]1[C@H](O[C@H]2[C@H](O[C@H]3[C@H](O)[C@@H](O)[C@H](N=C(N)N)[C@@H](O)[C@@H]3N=C(N)N)O[C@@H](C)[C@]2(O)C=O)O[C@@H](CO)[C@H](O)[C@H]1O | inactive |
| C=CCOc1ccc(CC(=O)O)cc1Cl | inactive |
| F[Si-2](F)(F)(F)(F)F | inactive |
| CCC(Cc1c(I)cc(I)c(O)c1I)C(=O)O (stereo not given) | inactive |
| ClC(Cl)Cl | inactive |
| CC(C)CCC[C@@H](C)[C@H]1CC[C@H]2[C@@H]3CC=C4C[C@@H](O)CC[C@]4(C)[C@H]3CC[C@]12C | inactive |
| CS(=O)(=O)OCC(O)C(O)COS(C)(=O)=O (stereo not given) | inactive |

| Compound | Potency |
| --- | --- |
| O=C1NCCN1c1ncc([N+](=O)[O-])s1 | inactive |
| CC(C)(COP(=O)(O)OP(=O)(O)OC[C@H]1O[C@@H](n2cnc3c(N)ncnc32)[C@H](O)[C@@H]1OP(=O)(O)O)C(O)C(=O)NCCC(=O)NCCS (stereo not given in full) | inactive |
| N=C(N)c1ccc(/C=C/c2ccc(C(=N)N)cc2O)cc1 | inactive |
| CCN(CC)CCOc1ccccc1OC | inactive |
| CC1=CC(=C(c2ccc(N)cc2)c2ccc(N)cc2)C=CC1=N | inactive |
| O=C1CCC(c2ccccc2)(C2CCN(Cc3ccccc3)CC2)C(=O)N1 (stereo not given) | inactive |
| C[C@H](CCC(=O)O)[C@H]1CC[C@H]2[C@@H]3CC[C@@H]4C[C@H](O)CC[C@]4(C)[C@H]3C[C@H](O)[C@]12C | inactive |
| C=C(C)C1CC=C(C)CC1 (stereo not given) | inactive |
| C[C@]12CCC(=O)C[C@@H]1CC[C@@H]1[C@@H]2CC[C@]2(C)C=CC[C@@H]12 | inactive |
| CC(C)(CO)[C@@H](O)C(=O)NCCC(=O)NCCSSCCNC(=O)CCNC(=O)[C@H](O)C(C)(C)CO | inactive |
| CCC(O)c1ccccc1 (stereo not given) | inactive |
| CCCCCCCCCCCCCCCCCC[N+](C)(C)CCC[Si](OC)(OC)OC | inactive |
| CN1C(=O)OC(C)(C)C1=O | inactive |
| O=C1c2ccccc2CN2C(=O)c3ccccc3CN12 | inactive |
| CNC(=O)C[C@@H](N)C(=O)N[C@@H](C(=O)N[C@@H]1C(=O)N2[C@@H]1SC(C)(C)[C@@H]2C(=O)O)c1ccc(O)cc1 | inactive |
| COc1ccc(C(=O)CCC(=O)O)c2ccccc12 | inactive |
| CCOC(=O)C1=C(COCCN)NC(C)=C(C(=O)OC)C1c1ccccc1Cl (stereo not given) | inactive |
